# Unmarked numbers belong to inactive results.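 How the source made its calls: active = log2 fold change beyond 2 SD from the library mean after excluding viability outliers; inactive = within 2 SD.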
# Target: PARP1 L713F-nLuc biosensor (HCT116) (UniProt P09874)
# Experiment: PARP1 L713F-nLuc/akaLuc ratio relative to DMSO control (biosensor stabilization) (fold change); higher = more PARP1 biosensor stabilization (target engagement / stabilizer), active = hit call of the paper
# Details: stock concentration (mM; final µM = stock mM x 1): 2; 24 h
# Chain of PARP1 L713F-nLuc biosensor (HCT116) (P09874 whole entry L713F, looked up): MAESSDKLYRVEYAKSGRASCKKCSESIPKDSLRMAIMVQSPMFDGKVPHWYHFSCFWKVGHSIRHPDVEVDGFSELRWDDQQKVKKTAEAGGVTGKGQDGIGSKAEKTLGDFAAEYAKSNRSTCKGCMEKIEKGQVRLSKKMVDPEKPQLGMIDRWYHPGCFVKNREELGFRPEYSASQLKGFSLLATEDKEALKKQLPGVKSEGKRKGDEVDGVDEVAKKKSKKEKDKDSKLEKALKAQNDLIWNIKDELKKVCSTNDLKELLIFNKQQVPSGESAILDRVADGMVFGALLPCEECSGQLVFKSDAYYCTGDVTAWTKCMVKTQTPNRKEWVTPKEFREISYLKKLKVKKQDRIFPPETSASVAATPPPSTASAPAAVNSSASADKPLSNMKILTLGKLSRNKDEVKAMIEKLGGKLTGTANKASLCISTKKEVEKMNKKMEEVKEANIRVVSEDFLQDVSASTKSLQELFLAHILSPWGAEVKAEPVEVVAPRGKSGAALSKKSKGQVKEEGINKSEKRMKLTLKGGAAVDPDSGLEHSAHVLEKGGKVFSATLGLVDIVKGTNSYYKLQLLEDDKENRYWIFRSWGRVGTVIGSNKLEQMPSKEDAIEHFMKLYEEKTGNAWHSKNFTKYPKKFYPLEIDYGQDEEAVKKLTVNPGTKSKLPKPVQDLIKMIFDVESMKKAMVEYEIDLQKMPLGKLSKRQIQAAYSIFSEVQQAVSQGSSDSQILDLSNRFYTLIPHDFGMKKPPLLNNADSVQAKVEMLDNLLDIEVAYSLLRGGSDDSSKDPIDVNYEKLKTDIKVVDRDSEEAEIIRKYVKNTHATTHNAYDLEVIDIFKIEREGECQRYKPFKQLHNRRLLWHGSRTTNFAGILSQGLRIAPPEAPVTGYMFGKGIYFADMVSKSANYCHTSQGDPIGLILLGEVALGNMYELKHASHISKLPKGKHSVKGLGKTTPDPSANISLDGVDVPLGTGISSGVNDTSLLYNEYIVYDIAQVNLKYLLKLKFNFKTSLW
structure (smiles),measurement,value
CC(=O)c1c(O)c(C)c(O)c(Cc2c(O)c3c(c(C(=O)/C=C/c4ccccc4)c2O)OC(C)(C)C=C3)c1O [Rottlerin],PARP1 L713F-nLuc/akaLuc ratio,0.628
